From PubChem
In the library only some 15% were active in any assay of this set; here they are far more common.
TDP1 cell noCPT – qHTS for Inhibitors of human tyrosyl-DNA phosphodiesterase 1 (TDP1): qHTS in cells in absence of CPT; AID 686978, 2013; 420,000 compounds, 15% hits; DT40 Tdp1-/- hTDP1 cells, no CPT, ATP luminescence, 48 h; Potency, µM (titrated, usually from 46.2 µM), inactives show at the top dose activity change, negative = growth inhibition, hits mostly inhibitors; note: nearly all actives have a fitted effect of over 55% in size
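No-CPT arm: Tdp1-/-;hTDP1 DT40 cells (400/well) plus compounds, incubated ≥48 hr at 37 °C. Readout CellTiter-Glo luminescence.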
ELG1 DNA repair – inhibitors of ELG1-dependent DNA repair in HEK293T cells; HEK293T ELG1-luciferase reporter, luminescence, 16 h; DNA damage induced by 5-fluorouridine; AID 504467; Potency, µM (series often up to 46.1 µM), without a hit: top-dose activity change, negative = inhibition, hits mostly inhibitors; 330,000 compounds, 2.3% hits; note: nearly all actives have a fitted effect of over 55% in size
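Reporter activity after DNA damage by 5-fluorouridine is monitored. Compound-treated cells incubate 16 hr at 37 °C, then ONE-Glo is added for 30 min before luminescence reading.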
VP16 counter – counter-screen for ROR gamma inhibitors: Gal4-VP16 reporter; AID 2546; Potency, µM (doses to about 53.6 µM), for the others: top-dose activity, negative = inhibition, most hits filed as inhibitors; 310,000 compounds, 3.5% hits; Drosophila S2 Gal4-VP16 UAS-luciferase, luminescence, 20 h;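 note: Gal4-VP16 expression switched on by copper sulfate through the metallothionein promoter; nearly all actives have a fitted effect of over 50% in size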
RORgamma inh – blocks mouse ROR gamma transcriptional activity. Potency, µM (series often up to 53.6 µM), without a hit: at the top dose activity change, negative = inhibition, most hits filed as inhibitors. Drosophila S2 Gal4-RORgamma UAS-luciferase reporter, 20 h. P51450. 310,000 compounds, 5.4% hits; note: nearly all actives have a fitted effect of over 60% in size
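Drosophila S2 cells stably expressing Gal4-DBD/mouse RORγ fusion under metallothionein promoter plus UAS-luciferase; compound 1 h, then 700 uM CuSO4 induction for 20 h at ambient temperature; inhibition read as reduced luminescence.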
12-LOX inh – blocks human arachidonate 12S-lipoxygenase. Potency, µM (top dose mostly 108 µM), inactives show at the top dose activity change, negative = inhibition, most hits filed as inhibitors. 580,000 compounds, 1.1% hits. AID 1671190. purified 12hLO, xylenol orange hydroperoxide absorbance. P18054
Target sequence (P18054 whole entry, looked up): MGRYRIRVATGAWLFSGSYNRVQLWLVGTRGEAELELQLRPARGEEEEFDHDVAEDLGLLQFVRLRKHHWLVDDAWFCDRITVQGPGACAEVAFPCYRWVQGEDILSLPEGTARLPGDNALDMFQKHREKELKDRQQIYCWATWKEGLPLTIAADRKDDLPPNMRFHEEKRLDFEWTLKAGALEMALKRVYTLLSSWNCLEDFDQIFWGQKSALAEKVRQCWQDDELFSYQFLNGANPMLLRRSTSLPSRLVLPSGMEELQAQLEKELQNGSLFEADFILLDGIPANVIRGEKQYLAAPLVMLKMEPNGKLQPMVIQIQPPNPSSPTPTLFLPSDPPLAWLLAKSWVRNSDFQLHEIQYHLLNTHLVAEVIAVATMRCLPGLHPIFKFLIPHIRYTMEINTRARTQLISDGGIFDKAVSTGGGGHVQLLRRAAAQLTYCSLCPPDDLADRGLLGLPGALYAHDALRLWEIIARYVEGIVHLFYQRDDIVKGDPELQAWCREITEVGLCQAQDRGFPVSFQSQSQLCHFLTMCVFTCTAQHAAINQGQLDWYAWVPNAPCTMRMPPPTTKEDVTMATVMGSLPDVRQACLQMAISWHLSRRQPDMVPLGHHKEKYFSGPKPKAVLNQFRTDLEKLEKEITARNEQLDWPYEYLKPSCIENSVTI
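Hydroperoxide product was detected by ferrous iron/xylenol orange as the 573 to 405 nm absorbance ratio. Arachidonic acid at 40 uM (final) was turned over for 30 min at room temperature by 150 nM human 12hLO, pH 7.0 Hepes buffer, after 15 min compound preincubation.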
DT40 TDP1 CPT – growth inhibition of DT40 Tdp1-/-;hTDP1 cells with camptothecin (screen for TDP1 inhibitors); 420,000 compounds, 12% hits; Potency, µM (highest dose often 46.2 µM), inactives show top-dose activity change, negative = growth inhibition, actives largely listed as inhibitors; AID 686979; chicken DT40 Tdp1-/-;hTDP1 cells + 20 nM CPT, ATP luminescence, 48 h; note: nearly all actives have a fitted effect of over 55% in size
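Chicken DT40 Tdp1-/- cells stably complemented with human TDP1 were seeded at 400 cells/well in medium containing 20 nM camptothecin, exposed to pin-transferred compounds, and grown at 37 °C for at least 48 hr. Viability was read as ATP luminescence.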
An asterisk follows results filed as active; ? = inconclusive; nt = no result shown; [ ] = remark or other dose. Calls come from the whole dose curve; as a rule, active = well fitted curve in the direction sought with a large enough effect; inconclusive = small, poorly fitted or top-dose-only effect, or another doubt; inactive = no such curve, though single readings can be large; an effect the other way counts as inactive or inconclusive. % is set by controls: 0 for no effect and ±100 for the full control effect; potency is the fitted concentration of half-maximal effect.

SMILES	TDP1 cell noCPT	ELG1 DNA repair	VP16 counter	RORgamma inh	12-LOX inh	DT40 TDP1 CPT
CCN(CC)C(=O)Cn1cc(SCC(=O)Nc2ccccc2F)c2ccccc21	26µM*	nt	nt	nt	-17%	?
O/C(=C\c1nc2ccccc2nc1/C=C(\O)c1ccccc1)c1ccccc1	?	?	5%[10 µM]	10µM*	nt	?
Cc1cc(=O)[nH]c2cc(O)ccc12	4%	?	-16%	27%	-13%	5%
Cc1cc(C)nc(SC2CC(=O)N(c3ccc(Br)cc3)C2=O)n1 (configuration not stated)	?	3%	7%	25%	24%	?
Cc1nc2c(=O)[nH]c(=S)n(C)c2nc1C	?	2%	3%	-5%	32µM*	?
CCCNC(=O)c1ccc2c(c1)ncn2-c1ccccc1OC	?	?	nt	28%[0.365 µM]	13%	3%
O=C1N(C2CCN(Cc3ccncc3F)CC2)C(c2ccncc2)C12CCCCC2 (configuration not stated)	nt	nt	nt	nt	81%	nt
CCCCCCCCCCCCCCCC(O)C[N+](C)(C)CCO (configuration not stated)	3.3µM*	nt	nt	nt	16µM*	5.2µM*
Cc1ccc(NC(=O)CN2CCN(S(=O)(=O)c3ccc(C(C)C)cc3)CC2)cc1F	?	nt	nt	nt	?	21µM*
Cc1ccnc(SC2CC(=O)N(c3ccc(Cl)cc3)C2=O)n1 (configuration not stated)	?	-5%	?	?	12%	-29%
Cc1c(C(=O)NCc2ccccc2CN2CCCC2)oc2ccc(F)cc12	?	1%	nt	nt	251%	21µM*
O=C(C1CC1)N1CCN(c2nc3c(Cl)cccc3s2)CC1	21µM*	nt	nt	nt	?	21µM*
Cc1cc(C(F)F)n2ncc(C(=O)NCCc3ccc(Cl)cc3)c2n1	?	8%	-6%	-20%	-17%	?
NC1=NC2(CCCCC2)N(c2cccc(Cl)c2)C(N)=N1	0.46µM*	0%	-4%	-7%	0%	10µM*
CC1=C(C(=O)OC2CCCCC2)C(c2ccco2)C2=C(CC(C)(C)CC2=O)N1 (configuration not stated)	?	?	-2%	9%	-9%	18µM*
Cc1csc(Nc2cccc3ccccc23)n1	-23%	?	1%	?	-20%	-15%
COC(=O)C1=C(C)N(Cc2ccccc2)C(=NCCCCO)N[C@H]1c1ccccc1	?	8%	-14%	-15%	nt	?
CCN(CC)c1ccc(NC(=O)CSc2nc(-c3cccs3)cc(C(F)(F)F)n2)cc1	?	nt	nt	nt	-21%	?
COc1ccccc1-c1cnc(C(O)c2cc(Cl)cc(Cl)c2)[nH]1 (configuration not stated)	?	nt	nt	nt	-6%	21µM*
CCOC(=O)[C@]12CCCC=C1N(Cc1ccc3c(c1)OCO3)C(=O)[C@H](CC(=O)NCCc1ccccc1OC)C2	16µM*	nt	nt	nt	16%	?
Cc1cccc(C)c1OCCCCn1c(C2CC(=O)N(c3ccc(F)cc3)C2)nc2ccccc21 (configuration not stated)	15µM*	nt	nt	nt	32µM*	13µM*
CCn1nc(C(=O)N2CC(C(=O)N3CCOCC3)Oc3ccccc32)c2ccccc2c1=O (configuration not stated)	nt	nt	nt	nt	-30%	nt
COc1ccc(/C=C/C(=O)c2cc(O)ccc2O)cc1	16µM*	nt	0%	?	nt	16µM*
CCc1nc(-c2c3n(c(=O)n(Cc4ccc(OC)c(F)c4)c2=O)CCCCC3)no1	nt	nt	nt	nt	19%	nt
Cn1nc(C(=O)Nc2ccc(S(=O)(=O)C(F)F)cc2)c2ccccc2c1=O	nt	nt	nt	nt	-42%	nt
SMILES	TDP1 cell noCPT	ELG1 DNA repair	VP16 counter	RORgamma inh	12-LOX inh	DT40 TDP1 CPT
COc1ccc(N2CCN(c3cc(C)nc4ccc(OC)cc34)CC2)cc1	23µM*	13µM*	-13%	-42%	?	15µM*
O=C1CS/C(=N/N=C/c2ccncc2)N1	-1%	5%	3%	-9%	0%	5%
CCc1sc(C(=O)Nc2cccnc2)cc1Br	-7%	?	16%	24%	25µM*	-28%
Cc1cc2ccccc2n1CC(=O)N1CCN(C(=O)C2CC2)CC1	nt	nt	nt	nt	-11%	nt
CCn1c(-c2cc(-c3ccc(C)c(C)c3)nc3ccccc23)n[nH]c1=S	nt	?	-17%	10µM*	nt	nt
Cc1cc(OCC(=O)N(Cc2ccc(N(C)C)cc2)C2CCS(=O)(=O)C2)cc(C)c1Cl (configuration not stated)	18µM*	nt	nt	nt	5%	?
O=C(NCCc1csc2nc(-c3ccccc3F)nn12)c1ccccc1C(F)(F)F	9.2µM*	nt	nt	nt	-27%	7.3µM*
O=C(Cc1ccc(S(=O)(=O)N2CCOCC2)s1)N(Cc1ccccc1)c1ccccc1	21µM*	?	nt	nt	-8%	?
O=C(NN=Cc1cc(Cl)ccc1[N+](=O)[O-])c1cccc2ccccc12	-29%	nt	nt	nt	?	?
O=S(=O)(c1ccccc1)N1CCC(N(Cc2cccnc2)C2CCOCC2)CC1	nt	nt	nt	nt	44%	nt
Clc1ccc(-c2nnc3n2CCN(Cc2ccccc2)C3)cc1	nt	nt	nt	nt	-2%[6.33 µM]	nt
Cn1cc(S(=O)(=O)N2CCc3ccccc32)cc1C(=O)Nc1ccccc1F	nt	nt	nt	nt	-3%	nt
COc1ccc(C(OC(=O)c2cccs2)C(=O)NCC2CCCO2)cc1 (configuration not stated)	-2%	16%	7%	-11%	4%	3.7µM*
C=CCn1c(N2CCC(C)CC2)nc2c1c(=O)n(C)c(=O)n2C	nt	nt	nt	nt	48%	nt
CC(C)CCN1CCn2c(nnc2-c2cccnc2)C1	nt	nt	nt	nt	58%[176 µM]	nt
Cc1ccc2c(c1)C(=O)C(=O)N2Cc1ccccc1	1µM*	-1%	nt	nt	-28%	1.2µM*
CCc1ccccc1N(C(=O)c1snc(C(N)=O)c1N)C(C(=O)NCC1CCCO1)c1c[nH]c2ccccc12 (configuration not stated)	21µM*	-12%	-3%	?	-5%	?
CC(C)(C)n1cnc2cc(NCc3cccs3)ccc21	-17%	?	5%[10 µM]	11µM*	24%	?
Cc1noc(C(=O)NCc2ccccc2)c1Cl	-2%	12%	0%	16%	10%	-15%
O=C(Nc1ccc(N2CCCCC2)c(Cl)c1)c1ccc2c(c1)OCCO2	21µM*	-27%	-26%	6%	-6%	?
Cc1ccc(-n2ncc(C(=O)NCCN3CCN(C)CC3)c2C2CCN(C(=O)OC(C)(C)C)CC2)cc1C	?	nt	nt	nt	-15%	?
O=C(CCC1CCCC1)N1CCc2c([nH]c3ccccc23)C1c1ccc(F)cc1 (configuration not stated)	?	nt	nt	nt	0%	?
COc1ccc(CCNC(=O)c2ccc3c(=O)n(-c4ccccc4)c(=O)[nH]c3c2)cc1OC	nt	nt	nt	nt	1%	nt
